Reference: the supplement of paper PMC6411743
± gives the standard deviation of the averaged measurements. Targets with the largest changes are over-represented here; the source holds about 6,500 in all.

Compound: Nc1ncnc2c1ncn2[C@@H]1O[C@H](COP(=O)(O)OP(=O)(O)OP(=O)(O)O)[C@@H](O)[C@H]1O [adenosine triphosphate]
Assay: NP40-soluble protein abundance relative to vehicle (solubility fold change) (ratio); higher = more soluble protein in presence of ATP
Method in brief: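 Crude Jurkat lysate, prepared by Dounce homogenisation, was exposed to eight concentrations from 0.1 to 10 mM for 10 min at room temperature and then 3 min at 37 °C. Solubilisation used 0.8% NP40 with benzonase for 60 min at 4 °C, followed by ultracentrifugation and TMT labelling of the supernatant for LC-MS/MS. After vsn normalisation of intensities, each value is the fold change against the detergent-processed vehicle within each replicate, across three independent experiments.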

Sequence of UniProt Q15029 (Q15029 whole entry): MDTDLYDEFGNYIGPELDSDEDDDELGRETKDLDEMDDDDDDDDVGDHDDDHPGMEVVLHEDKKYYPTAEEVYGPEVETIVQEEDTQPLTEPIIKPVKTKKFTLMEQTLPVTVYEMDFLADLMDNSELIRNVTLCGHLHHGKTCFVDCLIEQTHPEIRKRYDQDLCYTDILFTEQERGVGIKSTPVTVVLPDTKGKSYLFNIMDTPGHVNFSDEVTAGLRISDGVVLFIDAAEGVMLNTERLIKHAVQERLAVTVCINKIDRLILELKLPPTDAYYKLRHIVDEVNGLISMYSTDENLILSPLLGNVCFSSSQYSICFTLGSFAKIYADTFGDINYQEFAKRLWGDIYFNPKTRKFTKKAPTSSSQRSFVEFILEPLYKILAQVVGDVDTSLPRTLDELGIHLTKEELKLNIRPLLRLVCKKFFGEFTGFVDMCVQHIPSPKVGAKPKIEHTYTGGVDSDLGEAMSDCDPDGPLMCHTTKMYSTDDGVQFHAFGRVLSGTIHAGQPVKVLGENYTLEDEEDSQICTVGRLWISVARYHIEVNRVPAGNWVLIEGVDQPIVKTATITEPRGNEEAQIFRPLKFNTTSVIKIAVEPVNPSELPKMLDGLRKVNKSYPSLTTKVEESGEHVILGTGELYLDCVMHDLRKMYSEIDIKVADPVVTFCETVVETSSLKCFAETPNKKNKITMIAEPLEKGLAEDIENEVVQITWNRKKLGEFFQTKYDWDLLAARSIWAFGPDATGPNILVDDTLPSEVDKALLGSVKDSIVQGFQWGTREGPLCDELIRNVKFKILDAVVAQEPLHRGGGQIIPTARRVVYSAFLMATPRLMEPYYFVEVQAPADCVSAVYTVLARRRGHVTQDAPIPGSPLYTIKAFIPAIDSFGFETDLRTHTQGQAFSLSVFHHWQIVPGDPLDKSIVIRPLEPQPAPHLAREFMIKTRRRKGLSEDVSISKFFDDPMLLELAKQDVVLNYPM
Sequence of UniProt Q12872 (Q12872 whole entry): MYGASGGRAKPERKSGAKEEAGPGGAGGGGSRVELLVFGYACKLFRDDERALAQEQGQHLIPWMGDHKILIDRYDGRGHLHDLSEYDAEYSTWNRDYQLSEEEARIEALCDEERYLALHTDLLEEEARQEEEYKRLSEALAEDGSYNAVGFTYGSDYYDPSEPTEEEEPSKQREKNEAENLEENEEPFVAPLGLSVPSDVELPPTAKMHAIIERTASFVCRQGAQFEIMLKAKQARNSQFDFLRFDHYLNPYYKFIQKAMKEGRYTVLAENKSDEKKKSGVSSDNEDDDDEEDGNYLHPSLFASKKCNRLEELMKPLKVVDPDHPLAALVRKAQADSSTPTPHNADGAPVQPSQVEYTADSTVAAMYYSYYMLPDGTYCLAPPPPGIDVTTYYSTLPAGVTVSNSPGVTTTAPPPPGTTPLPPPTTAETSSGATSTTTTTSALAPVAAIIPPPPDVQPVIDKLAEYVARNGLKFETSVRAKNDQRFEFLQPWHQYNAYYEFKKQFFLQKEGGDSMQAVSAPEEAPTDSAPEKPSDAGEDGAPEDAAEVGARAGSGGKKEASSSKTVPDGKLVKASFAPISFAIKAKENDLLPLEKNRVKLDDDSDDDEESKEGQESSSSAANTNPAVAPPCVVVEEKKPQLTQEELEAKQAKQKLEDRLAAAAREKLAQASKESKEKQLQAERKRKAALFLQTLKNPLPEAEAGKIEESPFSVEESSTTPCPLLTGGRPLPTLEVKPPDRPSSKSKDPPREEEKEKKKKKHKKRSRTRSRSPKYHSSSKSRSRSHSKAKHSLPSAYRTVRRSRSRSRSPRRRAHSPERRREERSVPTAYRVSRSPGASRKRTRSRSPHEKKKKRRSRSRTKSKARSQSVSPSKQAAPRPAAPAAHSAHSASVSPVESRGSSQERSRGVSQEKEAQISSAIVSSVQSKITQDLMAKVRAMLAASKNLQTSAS
Sequence of UniProt Q7Z7K6 (Q7Z7K6 whole entry): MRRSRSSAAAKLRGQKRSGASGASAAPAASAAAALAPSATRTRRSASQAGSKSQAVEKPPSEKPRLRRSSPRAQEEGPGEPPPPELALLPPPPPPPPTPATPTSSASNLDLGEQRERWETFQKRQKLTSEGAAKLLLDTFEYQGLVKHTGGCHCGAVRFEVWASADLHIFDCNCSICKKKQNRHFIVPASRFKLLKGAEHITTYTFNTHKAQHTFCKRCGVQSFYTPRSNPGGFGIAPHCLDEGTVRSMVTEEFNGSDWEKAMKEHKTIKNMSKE
Sequence of UniProt Q86X95 (Q86X95 whole entry): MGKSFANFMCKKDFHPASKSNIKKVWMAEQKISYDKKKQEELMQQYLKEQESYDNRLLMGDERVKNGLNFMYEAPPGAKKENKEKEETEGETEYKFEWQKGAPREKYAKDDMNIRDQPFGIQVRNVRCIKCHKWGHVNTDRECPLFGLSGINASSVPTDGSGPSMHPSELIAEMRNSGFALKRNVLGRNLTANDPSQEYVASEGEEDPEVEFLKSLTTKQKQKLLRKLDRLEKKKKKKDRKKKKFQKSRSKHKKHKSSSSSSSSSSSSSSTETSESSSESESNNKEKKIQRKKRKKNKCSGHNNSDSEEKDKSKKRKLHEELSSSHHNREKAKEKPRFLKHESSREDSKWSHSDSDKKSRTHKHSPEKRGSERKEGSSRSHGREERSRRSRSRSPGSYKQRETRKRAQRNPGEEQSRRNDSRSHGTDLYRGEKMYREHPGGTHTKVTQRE
Sequence of UniProt Q14142 (Q14142 whole entry): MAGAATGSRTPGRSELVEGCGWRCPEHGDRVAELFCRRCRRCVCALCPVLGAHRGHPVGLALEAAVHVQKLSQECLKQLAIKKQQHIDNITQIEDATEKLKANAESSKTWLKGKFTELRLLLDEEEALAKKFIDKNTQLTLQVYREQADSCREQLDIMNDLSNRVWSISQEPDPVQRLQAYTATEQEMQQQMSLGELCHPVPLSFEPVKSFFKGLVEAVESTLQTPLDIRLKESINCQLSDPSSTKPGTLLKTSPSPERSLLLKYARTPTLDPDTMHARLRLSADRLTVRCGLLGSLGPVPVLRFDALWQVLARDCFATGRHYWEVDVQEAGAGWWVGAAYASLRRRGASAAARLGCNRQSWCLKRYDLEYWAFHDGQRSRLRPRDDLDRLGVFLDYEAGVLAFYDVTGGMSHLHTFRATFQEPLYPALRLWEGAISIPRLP
Sequence of UniProt Q13601 (Q13601 whole entry): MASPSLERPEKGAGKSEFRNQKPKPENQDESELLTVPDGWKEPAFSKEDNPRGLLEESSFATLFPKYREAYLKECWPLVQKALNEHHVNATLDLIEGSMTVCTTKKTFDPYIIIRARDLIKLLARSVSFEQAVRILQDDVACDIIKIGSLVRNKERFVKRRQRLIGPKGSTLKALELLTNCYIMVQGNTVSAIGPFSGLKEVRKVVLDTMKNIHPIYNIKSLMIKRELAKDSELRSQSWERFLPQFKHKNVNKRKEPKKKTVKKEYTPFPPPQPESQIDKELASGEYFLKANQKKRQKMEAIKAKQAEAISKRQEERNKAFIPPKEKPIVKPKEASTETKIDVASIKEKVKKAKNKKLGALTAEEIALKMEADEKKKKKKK
Sequence of UniProt Q8NFG4 (Q8NFG4 whole entry): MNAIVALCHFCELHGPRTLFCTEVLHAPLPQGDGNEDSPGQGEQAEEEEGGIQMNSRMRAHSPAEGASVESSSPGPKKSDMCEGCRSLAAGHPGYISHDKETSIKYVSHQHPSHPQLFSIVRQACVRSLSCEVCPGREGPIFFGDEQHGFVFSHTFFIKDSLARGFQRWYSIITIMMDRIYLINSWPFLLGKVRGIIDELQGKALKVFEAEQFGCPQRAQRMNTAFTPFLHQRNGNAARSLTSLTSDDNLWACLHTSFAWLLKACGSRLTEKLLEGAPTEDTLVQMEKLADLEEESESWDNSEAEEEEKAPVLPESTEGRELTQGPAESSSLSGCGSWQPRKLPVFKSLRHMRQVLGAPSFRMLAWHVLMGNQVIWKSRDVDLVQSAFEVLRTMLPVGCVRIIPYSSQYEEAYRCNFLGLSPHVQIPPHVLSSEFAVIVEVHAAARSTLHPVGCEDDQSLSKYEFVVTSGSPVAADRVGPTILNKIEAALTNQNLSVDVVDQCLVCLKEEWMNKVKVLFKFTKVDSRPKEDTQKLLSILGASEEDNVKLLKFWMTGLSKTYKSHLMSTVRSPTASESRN
Sequence of UniProt Q7Z5G4 (Q7Z5G4 whole entry): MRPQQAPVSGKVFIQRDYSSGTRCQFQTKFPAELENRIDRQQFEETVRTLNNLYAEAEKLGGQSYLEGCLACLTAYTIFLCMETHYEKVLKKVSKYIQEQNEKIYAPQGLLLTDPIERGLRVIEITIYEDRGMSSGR
Sequence of UniProt Q8TCD5 (Q8TCD5 whole entry, one chain of several): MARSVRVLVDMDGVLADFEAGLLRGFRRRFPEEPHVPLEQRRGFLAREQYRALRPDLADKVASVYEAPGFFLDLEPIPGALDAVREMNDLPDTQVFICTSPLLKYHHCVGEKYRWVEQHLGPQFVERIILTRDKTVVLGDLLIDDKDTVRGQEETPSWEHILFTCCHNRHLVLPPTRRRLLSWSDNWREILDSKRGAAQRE
Sequence of UniProt Q13795 (Q13795 whole entry): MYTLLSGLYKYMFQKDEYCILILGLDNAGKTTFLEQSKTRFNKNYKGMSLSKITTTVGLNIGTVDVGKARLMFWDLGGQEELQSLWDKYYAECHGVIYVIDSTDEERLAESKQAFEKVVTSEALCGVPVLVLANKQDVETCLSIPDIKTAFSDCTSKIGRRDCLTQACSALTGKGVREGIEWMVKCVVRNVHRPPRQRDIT
Sequence of UniProt Q8N183 (Q8N183 whole entry): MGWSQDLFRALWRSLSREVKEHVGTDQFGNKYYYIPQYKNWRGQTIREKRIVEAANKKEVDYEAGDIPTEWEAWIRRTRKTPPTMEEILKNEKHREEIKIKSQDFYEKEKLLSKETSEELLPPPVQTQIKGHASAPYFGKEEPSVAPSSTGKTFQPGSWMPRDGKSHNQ
Sequence of UniProt Q14061 (Q14061 whole entry): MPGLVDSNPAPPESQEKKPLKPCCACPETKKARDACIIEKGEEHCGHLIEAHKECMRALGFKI

Target	NP40-soluble protein abundance (concentration: 1mM)	NP40-soluble protein abundance (concentration: 2mM)	NP40-soluble protein abundance (concentration: 4mM)	NP40-soluble protein abundance (concentration: 6mM)	NP40-soluble protein abundance (concentration: 8mM)	NP40-soluble protein abundance (concentration: 10mM)
UniProt Q5JUR7	1 ± 0.077	1.07 ± 0.12	1.04 ± 0.029	1.02 ± 0.13	1.05 ± 0.087	1.06 ± 0.062
UniProt Q7Z7K6|Q7Z7K6-3	1.08 ± 0.058	1.14 ± 0.19	1.33 ± 0.14	1.47 ± 0.24	1.56 ± 0.23	2.03 ± 0.28
TBL3 (UniProt Q12788)	1.15 ± 0.06	1.3 ± 0.04	1.58 ± 0.036	1.59 ± 0.11	1.89 ± 0.1	2.01 ± 0.089
UniProt Q8N3X1|Q8N3X1-2	1.01 ± 0.026	1.11 ± 0.013	1.29 ± 0.042	1.57 ± 0.027	1.72 ± 0.08	1.9 ± 0.082
ZNF579 (UniProt Q8NAF0)	0.954 ± 0.03	1.06 ± 0.12	0.945 ± 0.016	0.936 ± 0.073	0.901 ± 0.045	0.887 ± 0.1
PDCD7 (UniProt Q8N8D1)	1.22 ± 0.14	1.24 ± 0.058	1.48 ± 0.099	1.48 ± 0.024	1.49 ± 0.13	1.76 ± 0.16
UniProt Q8WUY8|M0R1E3	1.02 ± 0.085	1.049 ± 0.0036	1.13 ± 0.032	0.966 ± 0.052	1.03 ± 0.067	1.08 ± 0.013
UniProt Q32P28|Q32P28-3|Q32P28-4	1.13 ± 0.023	1.15 ± 0.025	1.2 ± 0.077	1.19 ± 0.043	1.22 ± 0.051	1.198 ± 0.0094
NFX1 (UniProt Q12986)	1.07 ± 0.08	1.21 ± 0.042	1.34 ± 0.041	1.46 ± 0.046	1.62 ± 0.031	1.66 ± 0.11
UniProt Q641Q2|F8W7U3|Q641Q2-2	0.968 ± 0.057	0.9815 ± 0.0096	0.938 ± 0.033	0.94 ± 0.094	0.895 ± 0.05	0.896 ± 0.047
UniProt Q6PK18|Q6PK18-2	1.06 ± 0.02	1.06 ± 0.061	0.955 ± 0.045	1.03 ± 0.074	1.09 ± 0.15	1.04 ± 0.024
EFTUD2 (UniProt Q15029)	1.12 ± 0.04	1.16 ± 0.047	1.21 ± 0.047	1.26 ± 0.075	1.41 ± 0.056	1.42 ± 0.12
UniProt Q8TCD5|J3KRC4	1 ± 0.021	1.02 ± 0.04	1.01 ± 0.057	0.942 ± 0.15	1.01 ± 0.11	0.954 ± 0.091
UniProt Q86W42|Q86W42-2	1.59 ± 0.18	1.69 ± 0.05	2 ± 0.087	2.16 ± 0.071	2.47 ± 0.094	2.55 ± 0.19
UniProt Q8NC60	0.967 ± 0.17	0.876 ± 0.13	0.889 ± 0.13	0.876 ± 0.2	0.945 ± 0.15	0.942 ± 0.14
CEP135 (UniProt Q66GS9)	0.983 ± 0.041	0.966 ± 0.026	0.964 ± 0.038	0.956 ± 0.036	0.972 ± 0.029	0.989 ± 0.047
UniProt Q13057|Q13057-2	1.01 ± 0.061	1.02 ± 0.072	1.02 ± 0.086	0.962 ± 0.094	1.04 ± 0.095	1.02 ± 0.075
UniProt Q12872|Q12872-2	1.24 ± 0.083	1.33 ± 0.049	1.5 ± 0.049	1.77 ± 0.068	1.77 ± 0.066	1.93 ± 0.075
UniProt Q13642-1|Q13642-4|Q13642-5	0.979 ± 0.17	0.968 ± 0.11	0.956 ± 0.098	0.926 ± 0.091	0.979 ± 0.12	0.983 ± 0.064
UniProt Q14677|Q14677-3	1.04 ± 0.042	1.05 ± 0.02	1.04 ± 0.028	1.11 ± 0.027	1.07 ± 0.033	1.09 ± 0.055
ZCCHC7 (UniProt Q8N3Z6)	1.02 ± 0.19	1.2 ± 0.026	1.34 ± 0.021	1.48 ± 0.018	1.51 ± 0.15	1.79 ± 0.044
RNF20 (UniProt Q5VTR2)	0.962 ± 0.05	0.961 ± 0.02	0.935 ± 0.024	0.997 ± 0.041	0.935 ± 0.019	0.933 ± 0.017
UniProt Q86Y56	0.992 ± 0.076	0.985 ± 0.067	0.954 ± 0.036	0.917 ± 0.082	0.937 ± 0.046	0.976 ± 0.052
UniProt Q6NW34|Q6NW34-2	0.863 ± 0.078	0.831 ± 0.11	0.792 ± 0.15	0.892 ± 0.11	0.84 ± 0.14	0.785 ± 0.21
UniProt Q86X95	0.964 ± 0.013	0.935 ± 0.061	0.9643 ± 0.008	0.949 ± 0.026	0.935 ± 0.0096	0.913 ± 0.02

Target	NP40-soluble protein abundance (concentration: 1mM)	NP40-soluble protein abundance (concentration: 2mM)	NP40-soluble protein abundance (concentration: 4mM)	NP40-soluble protein abundance (concentration: 6mM)	NP40-soluble protein abundance (concentration: 8mM)	NP40-soluble protein abundance (concentration: 10mM)
KRR1 (UniProt Q13601)	1.12 ± 0.012	1.16 ± 0.043	1.23 ± 0.066	1.27 ± 0.047	1.29 ± 0.026	1.42 ± 0.033
UniProt Q14643|Q14643-2|Q14643-5	1.05 ± 0.071	0.999 ± 0.065	1 ± 0.041	0.961 ± 0.07	1.02 ± 0.027	0.995 ± 0.045
UniProt Q6Y7W6|Q6Y7W6-4|Q6Y7W6-5	1.05 ± 0.076	1.08 ± 0.05	1.1 ± 0.051	1.18 ± 0.068	1.12 ± 0.029	1.16 ± 0.045
UniProt Q6KCM7-2|Q6KCM7-3|Q6KCM7|Q6KCM7-4|Q6KCM7-5	0.871 ± 0.048	0.884 ± 0.061	0.831 ± 0.012	0.758 ± 0.085	0.868 ± 0.039	0.894 ± 0.026
COX17 (UniProt Q14061)	0.938 ± 0.1	0.895 ± 0.074	0.92 ± 0.1	0.963 ± 0.033	0.859 ± 0.056	0.847 ± 0.023
FLCN (UniProt Q8NFG4)	1.02 ± 0.056	1 ± 0.037	1.05 ± 0.066	0.988 ± 0.058	0.977 ± 0.07	0.974 ± 0.033
UniProt Q16630|Q16630-2	2.36 ± 0.24	2.68 ± 0.27	2.89 ± 0.3	3.09 ± 0.32	3.03 ± 0.2	3.05 ± 0.28
UniProt Q53HC0|Q53HC0-2	0.993 ± 0.083	0.918 ± 0.031	0.939 ± 0.082	0.993 ± 0.21	0.966 ± 0.092	0.922 ± 0.084
UniProt Q7Z2T5	1.09 ± 0.05	1.16 ± 0.051	1.27 ± 0.013	1.39 ± 0.023	1.55 ± 0.018	1.69 ± 0.051
NDUFAF2 (UniProt Q8N183)	0.927 ± 0.11	0.916 ± 0.046	0.934 ± 0.093	0.906 ± 0.046	0.959 ± 0.062	0.848 ± 0.12
ZDHHC17 (UniProt Q8IUH5)	1.08 ± 0.056	0.997 ± 0.021	1.11 ± 0.082	1.02 ± 0.058	1.09 ± 0.063	1.08 ± 0.033
Q5VVD7|Q8IWE5 (UniProt Q8IWE5)	0.929 ± 0.047	0.998 ± 0.048	0.932 ± 0.04	0.953 ± 0.036	0.95 ± 0.04	0.955 ± 0.03
UniProt Q8NCU8-2	0.876 ± 0.17	0.822 ± 0.086	0.826 ± 0.14	0.769 ± 0.068	0.883 ± 0.12	0.752 ± 0.038
UniProt Q14155-1	1 ± 0.011	0.9849 ± 0.0056	0.97 ± 0.013	1.02 ± 0.05	0.976 ± 0.024	0.962 ± 0.034
TRIM14 (UniProt Q14142)	1.08 ± 0.044	1.05 ± 0.037	1.13 ± 0.088	1.1 ± 0.083	1.17 ± 0.067	1.27 ± 0.2
UniProt Q8IZ81|D6RBS5	1.01 ± 0.11	0.966 ± 0.089	0.958 ± 0.094	0.916 ± 0.12	0.967 ± 0.045	0.958 ± 0.057
UniProt Q13795|Q13795-3	0.95 ± 0.024	0.961 ± 0.015	0.932 ± 0.025	0.962 ± 0.046	0.9416 ± 0.0073	0.945 ± 0.039
TOMM20 (UniProt Q15388)	0.921 ± 0.086	0.896 ± 0.044	0.903 ± 0.11	0.886 ± 0.041	0.8947 ± 0.0073	0.803 ± 0.21
UniProt Q16181|Q16181-2	0.891 ± 0.15	0.979 ± 0.023	0.9086 ± 0.0056	0.963 ± 0.076	0.957 ± 0.026	0.911 ± 0.046
AUH (UniProt Q13825)	0.96 ± 0.062	0.979 ± 0.049	0.967 ± 0.035	0.93 ± 0.082	0.96 ± 0.055	0.973 ± 0.036
UniProt Q5T200|Q5T200-2	1.04 ± 0.057	1.1 ± 0.056	1.15 ± 0.077	1.22 ± 0.094	1.21 ± 0.086	1.29 ± 0.093
SF3B3 (UniProt Q15393)	1.12 ± 0.072	1.11 ± 0.052	1.15 ± 0.072	1.1 ± 0.032	1.188 ± 0.0092	1.19 ± 0.037
FAM117B (UniProt Q6P1L5)	0.945 ± 0.048	0.984 ± 0.061	0.97 ± 0.039	0.978 ± 0.042	0.952 ± 0.069	0.946 ± 0.032
UniProt Q7Z5G4|Q7Z5G4-3	0.928 ± 0.02	0.914 ± 0.015	0.902 ± 0.019	0.885 ± 0.046	0.878 ± 0.014	0.897 ± 0.032
